PubChem BioAssay (EPA / NIEHS)
Calls of active or inactive are those of the source. How the source made its calls, unless noted: active means hit-call score of the fitted dose curve at least 0.9, where 1 is the maximum; inactive means score below 0.9.

Tests used:
[1] = read-out: Protein phosphatase 2A (PPP2R4), PTPA (gene 5524); assay: LTEA_HepaRG_PPP2R4: Life Technologies and Expression Analysis (LTEA) Assay for Protein phosphatase 2A (PPP2R4) using HepaRG (AID 2283522); details: mRNA level, 48 h; actives raise or lower the signal
In short: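 Gene-expression endpoint in HepaRG hepatic cells: 48 h treatment across eight half-log concentrations up to 100 uM in 0.5% DMSO. PPP2R4 mRNA by qRT-PCR, normalized to three endogenous control genes.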

[2] = read-out: Phosphatase and tensin (PTEN), PTEN (gene 5728); assay: LTEA_HepaRG_PTEN: Life Technologies and Expression Analysis (LTEA) Assay for Phosphatase and tensin (PTEN) using HepaRG (AID 2283523); details: mRNA level, 48 h; actives raise or lower the signal
In short: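 Differentiated human HepaRG cells, plated 48 h then switched to serum-free induction medium, were exposed in duplicate for 48 h to eight half-log concentrations up to 100 uM in 0.5% DMSO. PTEN mRNA measured by TaqMan qRT-PCR, normalized to ACTB/GAPDH/POLR2A, bidirectional fit versus DMSO.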

[3] = read-out: solute carrier (SLC22A1), SLC22A1 (gene 6580); assay: LTEA_HepaRG_SLC22A1: Life Technologies and Expression Analysis (LTEA) Assay for solute carrier (SLC22A1) using HepaRG (AID 2283524); details: mRNA level, 48 h; actives raise or lower the signal
In short: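 Human HepaRG cells were plated 48 h, switched to serum-free induction medium, then exposed in duplicate for 48 h to 8-point half-log series from 100 uM in 0.5% DMSO. SLC22A1 mRNA measured by qRT-PCR, normalized to ACTB/GAPDH/POLR2A, fitted bidirectionally versus DMSO.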

[4] = read-out: Pyruvate Dehydrogenase Kinase 4 (PDK4), PDK4 (gene 5166); assay: LTEA_HepaRG_PDK4: Life Technologies and Expression Analysis (LTEA) Assay for Pyruvate Dehydrogenase Kinase 4 (PDK4) using HepaRG (AID 2283525); details: mRNA level, 48 h; actives raise or lower the signal
In short: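 Differentiated human HepaRG cells, pre-cultured 48 h, were exposed in duplicate for 48 h in serum-free induction medium to eight half-log concentrations up to 100 uM in 0.5% DMSO. PDK4 mRNA was quantified by qRT-PCR, normalized to ACTB, GAPDH and POLR2A, bidirectional fitting versus DMSO.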

[5] = read-out: NAD(P)H dehydrogenase [quinone] 1 (NQO1), NQO1 (gene 1728); assay: LTEA_HepaRG_NQO1: Life Technologies and Expression Analysis (LTEA) Assay for NAD(P)H dehydrogenase [quinone] 1 (NQO1) using HepaRG (AID 2283526); details: mRNA level, 48 h; actives raise or lower the signal
In short: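 Human HepaRG hepatic cells received chemicals for 48 h in serum-free induction medium with 0.5% DMSO, up to 100 uM. Expression was assessed by TaqMan qRT-PCR against housekeeping controls and fitted bidirectionally against DMSO.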

[6] = read-out: Nuclear factor erythroid 2-related factor 2 (Homo sapiens) (UniProt Q16236); assay: LTEA_HepaRG_NFE2L2: Life Technologies and Expression Analysis (LTEA) Assay for Nuclear factor erythroid 2-related factor 2 (NFE2L2) Transcription Factor using HepaRG (AID 2283527); details: mRNA level, 48 h; actives raise or lower the signal
In short: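 Differentiated human HepaRG cells in serum-free induction medium were exposed for 48 h to eight concentrations (top 100 uM, half-log dilutions, 0.5% DMSO), in duplicate. NFE2L2 mRNA was quantified by TaqMan qRT-PCR, normalized to ACTB, GAPDH and POLR2A, with bidirectional fitting versus DMSO.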

[7] = read-out: succinate dehydrogenase complex iron sulfur subunit B (SDHB), SDHB (gene 6390); assay: LTEA_HepaRG_SDHB: Life Technologies and Expression Analysis (LTEA) Assay for succinate dehydrogenase complex iron sulfur subunit B (SDHB) using HepaRG (AID 2283528); details: mRNA level, 48 h; actives raise or lower the signal
In short: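 HepaRG cells (~100,000/well, plated 48 h) exposed in duplicate for 48 h in serum-free induction medium to 8-point half-log series from 100 uM in 0.5% DMSO; mRNA by qRT-PCR normalised to ACTB, GAPDH, POLR2A; bidirectional fit versus DMSO.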

[8] = read-out: Signal transducer and activator of transcription 3 (Homo sapiens) (UniProt P40763); assay: LTEA_HepaRG_STAT3: Life Technologies and Expression Analysis (LTEA) Assay for Signal transducer and activator of transcription (STAT3) using HepaRG (AID 2283529); details: mRNA level, 48 h; actives raise or lower the signal
In short: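 Differentiated human HepaRG cells in serum-free induction medium were exposed in duplicate for 48 h to eight half-log concentrations up to 100 uM in 0.5% DMSO. STAT3 mRNA was quantified by TaqMan qRT-PCR, normalized to ACTB, GAPDH and POLR2A, and fitted bidirectionally against DMSO.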

[9] = read-out: solute carrier (SLCO1B1), SLCO1B1 (gene 10599); assay: LTEA_HepaRG_SLCO1B1: Life Technologies and Expression Analysis (LTEA) Assay for solute carrier (SLCO1B1) using HepaRG (AID 2283530); details: mRNA level, 48 h; actives raise or lower the signal
In short: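 Human HepaRG cultures treated for 48 h with an eight-concentration half-log series topping at 100 uM; SLCO1B1 measured by qRT-PCR and fitted bidirectionally relative to DMSO.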

[10] = read-out: sulfotransferase 2A1 (SULT2A1), SULT2A1 (gene 6822); assay: LTEA_HepaRG_SULT2A1: Life Technologies and Expression Analysis (LTEA) Assay for sulfotransferase 2A1 (SULT2A1) using HepaRG (AID 2283531); details: mRNA level, 48 h; actives raise or lower the signal
In short: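 Gene-expression endpoint in a human liver cell line: SULT2A1 mRNA change after 48 h chemical treatment, curves fitted in both directions relative to 0.5% DMSO vehicle. Concentrations spanned eight half-log steps from 100 uM.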

[11] = read-out: Transforming Growth Factor (TGFA), TGFA (gene 7039); assay: LTEA_HepaRG_TGFA: Life Technologies and Expression Analysis (LTEA) Assay for Transforming Growth Factor (TGFA) using HepaRG (AID 2283532); details: mRNA level, 48 h; actives raise or lower the signal
In short: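 Differentiated human HepaRG cells, plated 48 h then switched to serum-free induction medium, were exposed in duplicate for 48 h to 8-point half-log series from 100 uM in 0.5% DMSO. TGFA mRNA measured by qRT-PCR, normalized to ACTB/GAPDH/POLR2A, bidirectional fit versus DMSO.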

[12] = read-out: Transforming Growth Factor (TGFB1), TGFB1 (gene 7040); assay: LTEA_HepaRG_TGFB1: Life Technologies and Expression Analysis (LTEA) Assay for Transforming Growth Factor (TGFB1) Transporter using HepaRG (AID 2283533); details: mRNA level, 48 h; actives raise or lower the signal
In short: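 Eight-point concentration-response (max 100 uM, half-log) in HepaRG under serum-free induction conditions, 48 h. TGFB1 mRNA by qRT-PCR, housekeeping-normalized.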

TIMP1, TIMP1 (gene 7076) = assay: LTEA_HepaRG_TIMP1: Life Technologies and Expression Analysis (LTEA) Assay for TIMP1 using HepaRG (AID 2283534); details: mRNA level, 48 h; actives raise or lower the signal
In short: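 TIMP1 induction or repression in HepaRG cells after 48 h chemical exposure (eight concentrations, highest 100 uM), assessed by normalized qRT-PCR with bidirectional fitting to DMSO controls.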

[13] = read-out: Tumor necrosis factor receptor 1 (TNFRSF1A), TNFRSF1A (gene 7132); assay: LTEA_HepaRG_TNFRSF1A: Life Technologies and Expression Analysis (LTEA) Assay for Tumor necrosis factor receptor 1 (TNFRSF1A) using HepaRG (AID 2283535); details: mRNA level, 48 h; actives raise or lower the signal
In short: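 Assay uses 48 h chemical treatment of differentiated HepaRG monolayers, tested in duplicate at eight concentrations from 100 uM downward in 0.5% DMSO. mRNA is normalized to ACTB, GAPDH and POLR2A, with induction or suppression fitted relative to vehicle.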

[14] = read-out: Thyroid Hormone Responsive (THRSP), THRSP (gene 7069); assay: LTEA_HepaRG_THRSP: Life Technologies and Expression Analysis (LTEA) Assay for Thyroid Hormone Responsive (THRSP) using HepaRG (AID 2283536); details: mRNA level, 48 h; actives raise or lower the signal
In short: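 Differentiated human HepaRG cells were exposed in duplicate for 48 h in serum-free induction medium to eight concentrations (top 100 uM, half-log steps, 0.5% DMSO). Expression was quantified by TaqMan qRT-PCR, normalized to ACTB, GAPDH and POLR2A, with bidirectional fitting against DMSO.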

[15] = read-out: UDP glucuronosyltransferase (UGT1A1), UGT1A1 (gene 54658); assay: LTEA_HepaRG_UGT1A1: Life Technologies and Expression Analysis (LTEA) Assay for UDP glucuronosyltransferase (UGT1A1) using HepaRG (AID 2283538); details: mRNA level, 48 h; actives raise or lower the signal
In short: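 Human liver HepaRG cultures receive test chemical for 48 h, up to 100 uM in 0.5% DMSO, with phenobarbital induction controls. UGT1A1 mRNA is measured by qRT-PCR and normalized to ACTB, GAPDH and POLR2A.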

[16] = read-out: UDP glucuronosyltransferase (UGT1A6), UGT1A6 (gene 54578); assay: LTEA_HepaRG_UGT1A6: Life Technologies and Expression Analysis (LTEA) Assay for UDP glucuronosyltransferase (UGT1A6) using HepaRG (AID 2283539); details: mRNA level, 48 h; actives raise or lower the signal
In short: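 Measures mRNA change in HepaRG hepatic cells exposed 48 h to chemicals (eight-point, maximum 100 uM, 0.5% DMSO vehicle) in serum-free induction medium. Expression normalized to endogenous controls; DMSO served as negative control and baseline.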

[17] = read-out: X-box binding protein 1 (XBP1), XBP1 (gene 7494); assay: LTEA_HepaRG_XBP1: Life Technologies and Expression Analysis (LTEA) Assay for X-box binding protein 1 (XBP1) using HepaRG (AID 2283540); details: mRNA level, 48 h; actives raise or lower the signal
In short: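 Eight concentrations (half-log, highest 100 uM, 0.5% DMSO) tested in duplicate on HepaRG cells over 48 h in serum-free induction medium; qRT-PCR of XBP1 normalised to ACTB, GAPDH, POLR2A.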

[18] = LTEA_HepaRG_LDH_cytotoxicity: Cytotoxicity Assessment in the Life Technologies and Expression Analysis (LTEA) Assay (AID 2283563; active means hit-call score of the fitted dose curve at least 0.9, where 1 is the maximum)
In short: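 Spent-medium LDH after 48 h chemical exposure of HepaRG cells in serum-free induction medium; eight concentrations, half-log dilutions from 100 uM, duplicate wells, fitted upward relative to 0.5% DMSO.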

Measured: AC50

Chain of Nuclear factor erythroid 2-related factor 2 (Homo sapiens) (Q16236 whole entry, looked up): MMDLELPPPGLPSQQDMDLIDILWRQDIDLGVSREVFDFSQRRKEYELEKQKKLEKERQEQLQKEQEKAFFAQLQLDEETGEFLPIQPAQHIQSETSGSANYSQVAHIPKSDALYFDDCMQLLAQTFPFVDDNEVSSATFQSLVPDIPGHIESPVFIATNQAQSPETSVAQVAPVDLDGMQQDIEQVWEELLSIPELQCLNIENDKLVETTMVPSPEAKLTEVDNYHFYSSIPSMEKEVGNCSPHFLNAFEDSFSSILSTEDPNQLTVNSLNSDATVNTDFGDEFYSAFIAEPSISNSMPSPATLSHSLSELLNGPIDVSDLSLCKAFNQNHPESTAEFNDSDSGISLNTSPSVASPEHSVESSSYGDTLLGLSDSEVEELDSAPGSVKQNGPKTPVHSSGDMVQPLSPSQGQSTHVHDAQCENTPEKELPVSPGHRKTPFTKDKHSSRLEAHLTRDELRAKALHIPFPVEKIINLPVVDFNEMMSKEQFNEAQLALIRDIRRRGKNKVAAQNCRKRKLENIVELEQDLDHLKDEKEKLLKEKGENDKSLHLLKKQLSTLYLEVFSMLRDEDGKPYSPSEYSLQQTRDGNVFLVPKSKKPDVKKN
Chain of Signal transducer and activator of transcription 3 (Homo sapiens) (P40763 whole entry, looked up): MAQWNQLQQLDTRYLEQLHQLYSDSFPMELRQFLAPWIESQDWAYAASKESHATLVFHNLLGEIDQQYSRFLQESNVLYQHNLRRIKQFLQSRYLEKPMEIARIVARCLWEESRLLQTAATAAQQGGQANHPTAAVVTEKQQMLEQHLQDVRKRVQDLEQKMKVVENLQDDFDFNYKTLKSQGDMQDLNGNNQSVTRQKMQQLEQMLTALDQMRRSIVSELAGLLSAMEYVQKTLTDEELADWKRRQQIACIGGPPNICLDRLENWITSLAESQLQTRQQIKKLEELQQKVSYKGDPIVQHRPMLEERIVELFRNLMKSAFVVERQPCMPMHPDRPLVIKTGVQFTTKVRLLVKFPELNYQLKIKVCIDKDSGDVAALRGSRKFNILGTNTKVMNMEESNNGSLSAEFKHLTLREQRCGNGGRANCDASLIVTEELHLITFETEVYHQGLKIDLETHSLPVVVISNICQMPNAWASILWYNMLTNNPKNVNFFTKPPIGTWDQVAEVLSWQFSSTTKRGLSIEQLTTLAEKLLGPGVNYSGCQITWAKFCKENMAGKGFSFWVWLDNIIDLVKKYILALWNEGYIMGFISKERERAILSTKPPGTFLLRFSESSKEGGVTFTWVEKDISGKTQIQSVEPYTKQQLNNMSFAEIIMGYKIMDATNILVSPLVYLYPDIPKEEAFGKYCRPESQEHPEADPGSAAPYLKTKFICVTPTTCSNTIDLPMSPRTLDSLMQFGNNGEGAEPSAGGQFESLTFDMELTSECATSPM

COP(=S)(OC)Oc1nc(Cl)c(Cl)cc1Cl
inactive: all assays above

CCOc1cc(Oc2ccc(C(F)(F)F)cc2Cl)ccc1[N+](=O)[O-]
active: [3] 38.6 µM | [6] 21.9 µM | [9] 20.6 µM | [10] 35.3 µM | [11] 15.3 µM | [12] 19 µM | [14] 21.7 µM | [15] 5.1 µM
not listed: [18]
inactive: all other assays above

Cc1ccc(-c2c(Cl)nc(C#N)n2S(=O)(=O)N(C)C)cc1
inactive: [5] | [6] | [11] | [12]
active: [1] 32.2 µM | [2] 16.8 µM | [3] 50 µM | [4] 50 µM | [7] 2.73 µM | [8] 18.4 µM | [9] 31.1 µM | [10] 10.3 µM | TIMP1, TIMP1 (gene 7076) 22.4 µM | [13] 34.9 µM | [14] 6.18 µM | [15] 37.4 µM | [16] 27.4 µM | [17] 90.6 µM
